# Bioassay records from PubChem.
# PRMT1 inh – blocks human protein arginine methyltransferase 1; actives 1.3% (n = 370,000); AID 652257; Q99873; recombinant PRMT1, activity-based probe fluorescence polarization; inhibition, % at 2.79 µM;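 active = inhibition above about 21% made by adding two undisclosed values, limit read from the data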
# ABHD5 PLIN5 PPI – ABHD5-PLIN5 protein interaction inhibition; actives 0.78% (n = 360,000); Q00G26+Q8WTS1; Split G. princeps luciferase complementation, luminescence, 4 h; inhibition, % at 4 µM;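 active = inhibition above the mean inhibition across every tested compound plus 3 SD, cut at about 22% in these data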;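 note: 0% = DMSO only wells and the 100% control is not disclosed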
# TLR9-MyD88 block – inhibitors of human TLR9-MyD88 binding. inhibition, % at 4.98 µM. CHO BLA complementation TLR9-MyD88, CCF4 FRET ratio. AID 504734. actives 0.21% (n = 340,000). Q9NR96+Q99836;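 active = inhibition above the mean over all tested compounds plus 3 SD, cut at about 21% in these data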;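 note: 0% = DMSO only wells and 100% = clavulanate BLA inhibitor control wells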
# Granule exo inh – blocks lytic granule exocytosis; TALL-104 LAMP-1 surface exposure, flow cytometry; cells stimulated with thapsigargin and PMA; actives 0.66% (n = 360,000); inhibition, % at 10 µM; AID 651702;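 active = inhibition above about 55%, limit read from the data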
# NOD2-RIPK2 inh – NOD2-RIPK2 protein interaction inhibition | CHO BLA complementation NOD2-RIPK2, CCF4 ratio | O43353 | actives 0.38% (n = 360,000) | inhibition, % at 4.98 µM; in the data active = inhibition above about 21%;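 note: 0% = vehicle only and 100% = reference blocker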
# Target sequence (O43353 whole entry, looked up): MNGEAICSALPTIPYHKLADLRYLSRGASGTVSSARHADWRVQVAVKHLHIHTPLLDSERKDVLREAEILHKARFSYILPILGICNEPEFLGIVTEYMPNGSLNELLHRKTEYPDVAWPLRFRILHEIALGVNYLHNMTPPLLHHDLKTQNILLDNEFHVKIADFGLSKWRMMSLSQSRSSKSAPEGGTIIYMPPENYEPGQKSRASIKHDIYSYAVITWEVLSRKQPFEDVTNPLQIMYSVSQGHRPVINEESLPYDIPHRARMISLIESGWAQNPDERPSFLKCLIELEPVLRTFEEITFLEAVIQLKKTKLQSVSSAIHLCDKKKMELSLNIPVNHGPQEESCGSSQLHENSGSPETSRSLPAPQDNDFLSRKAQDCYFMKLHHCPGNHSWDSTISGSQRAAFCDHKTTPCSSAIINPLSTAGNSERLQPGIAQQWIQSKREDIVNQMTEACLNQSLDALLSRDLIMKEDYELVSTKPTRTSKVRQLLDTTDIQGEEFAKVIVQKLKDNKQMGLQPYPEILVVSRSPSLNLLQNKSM
# TLR4 MyD88 comp – inhibitors of human TLR4-MyD88 binding; O00206+Q99836; HeLa CL3-4 TLR4/MyD88 BLA complementation, FRET ratio; inhibition, % at 8.4 µM; actives 0.18% (n = 200,000); in the data active = inhibition above about 25%;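 note: 0% = vehicle and 100% = reference inhibitor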
# ABHD5 PLIN5 conf – ABHD5-PLIN5 interaction inhibition, confirmed | biochemical ABHD5-PLIN5 interaction, luminescence | actives 67% (n = 2,200) | shares compounds with ABHD5 PLIN5 PPI | inhibition, % at 4 µM; in the data active = inhibition above about 23%;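 note: 0% = DMSO vehicle wells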
# HNF4 split-luc – active in HNF4 split-luciferase counter-screen for ABHD5-PLIN5 inhibitors; shares compounds with ABHD5 PLIN5 PPI; HNF4 dimerization, luminescence, biochemical; inhibition, % at 4 µM; actives 77% (n = 2,200);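 active = mean inhibition across replicate wells exceeding the computed hit threshold, cut at about 13% in these data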;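 note: light from luciferase halves that rejoin when HNF4 fusion proteins dimerize; 0% = DMSO only wells and the 100% control is not given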
# An asterisk follows results filed as active; x = no result shown. This is a sample that favours compounds with a hit; in the whole collection about 2.6% have one here.
SMILES,PRMT1 inh,ABHD5 PLIN5 PPI,TLR9-MyD88 block,Granule exo inh,NOD2-RIPK2 inh,TLR4 MyD88 comp,ABHD5 PLIN5 conf,HNF4 split-luc
Cc1ccc(C(=O)NCCN2C(=O)C3C4C=CC(C4)C3C2=O)cc1 (configuration not stated),-4,x,x,x,x,x,x,x
C=CCN1C(=O)c2n[nH]c(C(C)C)c2C1c1ccccc1 (configuration not stated),-3,x,x,x,x,x,x,x
Cc1cc(-c2cc(NC(=O)Cc3c[nH]c4ccccc34)ccc2Nc2cccnc2)ccc1F,3,x,x,x,x,x,x,x
CCC(C)NC(=O)CSc1nnc(-c2cc(OC)c(OC)c(OC)c2)o1 (configuration not stated),-4,x,x,x,x,x,x,x
CCOc1ccccc1/C=C/c1nc2ccccc2[nH]c1=O,-4,27*,3,8,4,x,50*,46*
Cc1ccc(CC2S/C(=C(/C#N)C(=O)NCc3ccco3)N(c3ccccc3)C2=O)cc1 (configuration not stated),7,23*,-1,-2,-15,-7,10,13*
Cc1ccc(S(=O)(=O)N(C)C)cc1[N+](=O)[O-],-2,2,3,2,-1,x,x,x
CC(C)n1c(=NC(=O)c2ccco2)c(C#N)cc2c(=O)n3ccccc3cc21,10,27*,-32,1,-29,-12,29*,54*
COc1ccc(C(CCN2CCOCC2)c2c(OC)cc(OC)c3c(-c4ccccc4)cc(=O)oc23)cc1 (configuration not stated),8,25*,2,54,4,x,11,8
Cc1c(C(=O)c2no[n+]([O-])c2C(=O)c2cnn(C)c2C)cnn1C,18,29*,1,48,-1,-14,58*,74*
CCOC(=O)Cc1csc(NC(=O)NC2(C(F)(F)F)Oc3ccccc3O2)n1,10,26*,1,1,-6,-7,62*,91*
CCOC(=O)Cc1csc(NC(=O)NC2(C(F)(F)F)Oc3ccc(Cl)cc3O2)n1 (configuration not stated),3,25*,-8,-2,6,8,54*,60*
CN(C)c1ccc(C=c2c3ccccc3n3c2c2c([n+]3C)CCCC2)cc1,4,29*,1,70*,15,x,28*,36*
COc1ccc(CCNC(=O)Cn2nc(-c3ccccc3)ccc2=O)cc1,6,x,x,x,x,x,x,x
Cc1ccc(/C=C2/CNC/C(=C/c3ccc(C)cc3)C2=O)cc1,5,96*,0,30,1,x,100*,94*
COc1cccc(-c2cnc3c(NC=O)cc(-c4ccoc4)cn23)c1,7,26*,x,11,0,x,30*,37*
COC(=O)c1c(NC(=O)CN2CCC3(O)CCCCC3C2c2ccccc2OC)sc(C)c1C (configuration not stated),-1,-5,10,0,-9,-7,x,x
N#Cc1ccc(/C=C/C(=O)c2ccc3c(c2)OCO3)cc1,-5,33*,-2,-2,-7,16,88*,82*
Cn1nnc(NC(=S)NC(=O)/C=C/c2ccco2)n1,15,24*,1,2,5,x,5,5
CCOc1ccccc1NC(=S)NC1CC2CCC1C2 (configuration not stated),x,3,2,2,-3,x,x,x
Cc1nc([N+](=O)[O-])c(Sc2nc3ccc([N+](=O)[O-])cc3[nH]2)n1Cc1ccccc1,-2,28*,10,7,7,-8,45*,38*
COc1ccc(C(=O)N2CCN(c3ccc(N4CCOCC4)nn3)CC2)cc1OC,1,-4,-2,-1,4,x,x,x
S=c1[nH]c2ccc(Cl)cc2s1,18,-2,-12,7,-10,x,x,x
O=C(C[C@H]1C[C@H](C(=O)N2CCOCC2)[C@@]2(CCC3CCCC3)c3[nH]c4cc(-c5ccco5)ccc4c3CCN2C1=O)NCCc1ccccn1,7,23*,-12,-2,-4,x,11,17*
CCN(CC)C(=O)CC[C@@H]1CC[C@]2(CCCN(C(=O)c3ccccc3)C2)O1,2,x,x,x,x,x,x,x
SMILES,PRMT1 inh,ABHD5 PLIN5 PPI,TLR9-MyD88 block,Granule exo inh,NOD2-RIPK2 inh,TLR4 MyD88 comp,ABHD5 PLIN5 conf,HNF4 split-luc
COc1cccc(/C=C/C(=O)Nc2cccc(C(C)=O)c2)c1OC,-3,0,-7,-4,-11,7,x,x
COC(=O)C1=C(C)N(Cc2cccc(C(F)(F)F)c2)C(=NCc2ccc3c(c2)OCO3)NC1c1ccccc1C(F)(F)F (configuration not stated),-2,x,x,x,x,x,x,x
CCCN(CC1CC1)C(=S)NC(=O)c1cc(Br)ccc1Cl,-2,24*,1,1,-4,x,2,-7
O=c1cc(O)nc(SCc2ccccc2)n1-c1ccccc1,-1,-1,-3,0,-2,6,x,x
COc1ccc(NC(=S)N2CCN(C)CC2)cc1,-2,-8,x,-4,-2,x,x,x
CCCCNC1C(CC)C(CCC)C(C#N)(C#N)C1(C#N)C#N (configuration not stated),x,29*,1,2,3,-4,64*,53*
O=Cc1cn(-c2ccccc2)nc1-c1ccc(F)cc1,-3,1,4,-5,5,x,x,x
Fc1ccccc1C1CC(c2ccco2)=Nc2ccccc2S1 (configuration not stated),71*,43*,-4,29,4,x,2,91*
CCCN(C(=O)c1cc(S(=O)(=O)N2CCN(CC)CC2)ccc1Cl)C1CCS(=O)(=O)C1 (configuration not stated),-1,26*,4,7,5,x,4,3
CC(=O)OCC1=C(C(=O)O)N2C(=O)C(NC(=O)CCn3nc(C(F)(F)F)c(Br)c3C3CC3)C2SC1 (configuration not stated),25*,47*,-11,0,-17,8,42*,8
CCCCCCCCN1C(=O)[C@@H](CC(=O)NCc2cccc(C(F)(F)F)c2)C[C@@]2(C(=O)OC)C1=C[C@H](C1CCCC1)O[C@@H]2C,0,x,x,x,x,x,x,x
CCOC(=O)c1nn(-c2ccccc2)c(=O)c2c(N)scc12,17,25*,-3,2,-5,2,-23,95*
Cn1ccn(CCCCCCn2ccn(C)c2=S)c1=S,0,-10,-8,0,1,x,x,x
COC(=O)c1cc(C(=O)Nc2nnc(CC(C)C)s2)cc([N+](=O)[O-])c1,-3,1,2,-3,3,11,x,x
